Test results as given in PubChem BioAssay (NCI).
Compounds without any hit were thinned out: in the full panel of roughly 83,000, 20% have a hit.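 Single-concentration screen, 48 h exposure, 96-well plates. Endpoint: percent growth. Below 10 = active.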 Values without a mark were called inactive. Active and inactive are the calls of the source.

tested on: MCF7 breast; experiment: NCI-60 one-dose screen, 48 h (100 = growth as untreated, 0 = no growth, -100 = all killed); details: 10 µM unless noted
Protocol: Growth inhibition of the MCF7 human tumor cell line is measured as a screen for anti-cancer activity. Cells are grown in 96 well plates and exposed to the test compound for 48 hours. Compounds are tested at a single concentration, which is 10^-5 M for most compounds. The reported endpoint is percent growth (GI% or GIPRCNT), where numbers from 0 - 100% represent growth inhibition, and numbers from -100% - 0 represent cell death. For example, a value of 40 represents 60% growth inhibition. A value of 0 means no net growth occurred over the course of the experiment. A value of -40 indicates 40% of cells at the beginning of the experiment died by the end of the experiment. A value of -100 means all cells are dead at the end of the experiment.
NCI-60 Human Tumor Cell Lines Screen was performed using the standard one-dose NCI protocol, which is described in more detail at https://dtp.cancer.gov/discovery_development/nci-60/default.htm.
Compounds with GIPRCNT values below 10 were considered active. Activity score was based on GIPRCNT using the following formula: […]
Score is 0 for GIPRCNT values of 100 or above, 50 for GIPRCNT values of 0, and 100 for GIPRCNT values of -100.

Row | Structure (SMILES) | growth
1 | CCOC(OCC)c1cnc2nc(NC(C)=O)[nH]c(=O)c2n1 | 96.4%
2 | O=C1N(Cc2ccccc2Cl)c2ccccc2C12NN=C(c1ccccc1)S2 (stereo not given) | 53.5%
3 | c1ccc(-c2ccc(-c3ccccc3)[nH]2)cc1 | 85.9%
4 | COc1cc(OC)cc(-c2ccc(-c3ccc(C(=N)N)s3)s2)c1 | -72.8% (active)
5 | COc1ccc(/C=C(\C#N)c2cc(OC)c(OC)c(OC)c2)cc1 | 3.63% (active)
6 | COc1ccc(C(=O)OC2C(OC3C(O)COC(O[C@H]4C[C@H]5[C@@H]6CC=C7C[C@@H](O)CC[C@]7(C)[C@H]6CC[C@]5(C)[C@H]4[C@H](C)C(=O)CCC(C)C)C3OC(N)=O)OCC(O)C2O)cc1 (stereo not given in full) | -21.1% (active)
7 | CN(C)c1nc(-c2cccs2)n2nc(-c3ccc(Cl)cc3)cc2n1 | 66.2%
8 | NC(N)=N/N=C/c1cccc(Cl)c1Cl | 17.6%
9 | c1ccc2oc(-c3cnc4nonc4n3)cc2c1 | 88.5%
10 | CN(C)CCNC(=O)n1cc(-c2ccncc2)c(-c2cc(O)cc(Cl)c2)n1 | 102%
11 | Cc1[nH]c2ccccc2c1C1=CC(=O)C=CC1=O | 55.3%
12 | O=C1C(Cl)=C(Nc2cccc3ccccc23)C(=O)c2ccccc21 | 44%
13 | COc1ccc(-c2nc3c(c(-c4ccc(Cl)cc4)nn3-c3ccccc3)c(-c3ccc(O)cc3)c2C#N)cc1 | 13.6%
14 | O=c1c2cc(Cl)ccc2oc2ccc(OCCCCCN3CCCCC3)cc12 | 56.5%
15 | COc1cccc(-c2nc3sccn3c2-c2ccnc(NCCN3CCCN(C)S3(=O)=O)n2)c1 | 106%
16 | CCCCOc1nc2ccccc2cc1/C=C/c1cc(/C=C/c2cc3ccccc3nc2OCCCC)n(-c2ccccc2)n1 | 99.1%
17 | COc1ccc(-n2nc(C(=O)Nc3ccc(F)cc3)nc2-c2cc(OC)c(OC)c(OC)c2)cc1 | 91.8%
18 | COc1ccc(-c2cc(-c3cn(-c4cccc(Cl)c4)nc3-c3ccc(OC)cc3)[nH]c(=S)n2)cc1 | 86.1%
19 | COc1ccc(-c2nn(C(=O)NCCN(C)C)cc2-c2ccncc2)cc1Cl | 19.3%
20 | CCOC(=O)c1ccc2c(c1)[n+](=O)c(C(=O)c1ccc3ccccc3c1)c(C(F)(F)F)n2[O-] | -93.1% (active)

Row | Structure (SMILES) | growth
21 | C[N+](C)(C)CCCCCCCCCC[N+](C)(C)C | 91%
22 | CC(=O)Nc1c(Br)cc2c(c1Br)Cc1cc(Br)ccc1-2 | 59.9%
23 | O/N=C/c1ccncc1 | 97.3%
24 | C=C1C(=O)O[C@H]2[C@H]1CC/C(COC(=O)N[C@@H](Cc1c[nH]c3ccccc13)C(=O)OC)=C\CC[C@@]1(C)O[C@@H]21 | 11.7%
25 | CC(=O)O[C@H]1CC[C@]2(C)[C@H]3CC=C4[C@@H]5CC(C)(C)CC[C@]5(C(=O)OCC(COC(=O)C(Cl)Cl)(COC(=O)C(Cl)Cl)NC(=O)C(Cl)Cl)CC[C@@]4(C)[C@]3(C)CC[C@H]2C1(C)C | 41.9%
26 | Clc1ccc(Cl)c(N=Cc2ccc3c(c2)OCO3)c1 | 108%
27 | N/N=C(\C(=N\N)c1ccccc1)c1ccccc1 | 90%
28 | CC(=O)c1ccc(N2C(=O)c3ccc(Oc4ccccc4)cc3C2=O)cc1 | 101%
29 | CCCCCCCCCCCCCCCC1=NCCN1 | 32%
30 | COc1ccccc1CNCCCN1C(=O)c2ccc3c4c(ccc(c24)C1=O)C(=O)N(CCCOCCCCOCCCN)C3=O | -69.6% (active)
31 | O=C1/C(=C/c2ccccc2)SC(=Nc2ccccc2)N1Nc1ccccc1 | 1.62% (active)
32 | CC(=O)Nc1ccc(/C=N/N2CCCCCC2)cc1 | 92.2%
33 | CCN(CC)c1ccc2c(cc1=O)[C@@H](NC(C)=O)CCc1cc(OC)c(OC)c(OC)c1-2 | 14.9%
34 | CC(SC(C)C(=O)N/N=C/c1cccc(Cl)c1)C(=O)N/N=C\c1cccc(Cl)c1 (stereo not given) | 49.1%
35 | COc1ccc2nc(C)cc(Sc3nc4ccccc4s3)c2c1 | 15.9%
36 | O=C1/C(=C/N2N=C(c3ccc(Cl)cc3)CC2c2ccccc2O)SC(=S)N1c1cccc(C(F)(F)F)c1 (stereo not given) | 15.7%
37 | COc1cc2c(cc1OC)-c1cc(OC)c(OC)cc1C(CN(C)C)C2 (stereo not given) | 62% [100 µM]
38 | O=C(Nc1ccc(Cl)cc1)c1cc(-c2ccc(Cl)cc2)c2sc(=O)[nH]c2n1 | 0.758% (active)
39 | O=C1Nc2ccc(Cl)cc2/C1=C\c1c(-c2ccc(F)cc2)nc2ccccn12 | -9.38% (active)
40 | CCCCCCCCCCCC1=NC(C)(C)CN1C(C)C | 27.8%
